An excerpt weighted towards active compounds, which were near 1.1% of everything screened.
SRC1 inh = SRC1 coactivator transcriptional activity inhibitors, primary screen, cell-based, luminescence | Nuclear receptor coactivator 1 (Homo sapiens), Q15788 | HEK293 GAL4-SRC1 luciferase reporter | inhibition, % at 3.6 µM | 360,000 compounds, 0.12% hits;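 active means inhibition above the campaign mean plus 3 SD, with each screening campaign given its own cutoff, cut at about 60% in these data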;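 further: 0% = DMSO treated cells and 100% = gossypol at 36 µM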
NCOA2 inhibitor = inhibition of GAL4-SRC2 driven luciferase reporter, primary screen, SRC2 inhibitor project, cell-based, luminescence. HEK293 GAL4-SRC2 luciferase reporter. 370,000 compounds, 0.17% hits. AID 651957, 2012. inhibition, % at 9 µM;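 active means inhibition above the mean inhibition of all tested compounds plus 3 SD, set per campaign, cut at about 52% in these data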;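 further: 0% = DMSO treated cells and 100% = cells given Gossypol at 36 µM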
LRH-1 inv ag = LRH-1 (NR5A2) inverse agonists, primary screen, cell-based, luminescence, HEK293T, StAR-luciferase reporter; inhibition, % at 3.6 µM; LRH-1 transfected, 24 h; AID 602396, 2012; Nuclear receptor subfamily 5 group A member 2 (Homo sapiens), O00482; 360,000 compounds, 0.13% hits;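 active means inhibition above the mean inhibition of all tested compounds plus 3 SD, cut at about 73% in these data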;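 further: 0% = DMSO wells and 100% = reporter-only cells lacking LRH-1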
NR2F2 inh = NR2F2 transcriptional activity inhibitors, primary screen, cell-based, luciferase reporter, HEK293T, luminescence. COUP transcription factor 2 (Homo sapiens), P24468. inhibition, % at 8.6 µM. 370,000 compounds, 0.7% hits. HEK293T NGFI-A luciferase reporter. AID 686940, 2013;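 active means inhibition above a per-plate cutoff, mean inhibition of test wells between control levels plus 3 SD, cut at about 38% in these data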;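 further: cells cotransfected with COUP-TFII expression vector driving the NGFI-A reporter; 0% = median of COUP-TF2 test wells and 100% = reporter-only cells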
NCOA3 inh = SRC3 coactivator transcriptional activity inhibitors, primary screen, cell-based, luminescence. Nuclear receptor coactivator 3 (Homo sapiens), Q9Y6Q9. HEK293 GAL4-SRC3 luciferase reporter. inhibition, % at 3.6 µM. 360,000 compounds, 0.17% hits. AID 588352, 2011;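 active means inhibition above a per-campaign cutoff, the mean of all compounds plus 3 SD, cut at about 60% in these data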;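 further: 0% = DMSO-treated cells and 100% = gossypol-treated cells at 36 µM; higher means less SRC3-driven luciferase light from the GAL4 reporter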
GalR3 antagonist = GalR3 antagonists in HEK293 cells, primary screen, cell-based, fluorescence readout; HEK293 GalR3-CNG cAMP membrane potential fluorescence; galR3 body fused to GalR1 C-terminus; Galanin receptor type 3 (Homo sapiens), O60755; AID 651719, 2012; 360,000 compounds, 0.44% hits; inhibition, % at 3 µM;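 active means inhibition above the screen-wide average plus 3 SD, cut at about 13% in these data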;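 further: forskolin and galanin both at EC90 stimulate the cells; cAMP rise reported by CNG channel membrane potential dye signal; 0% = forskolin plus galanin with DMSO and 100% = forskolin alone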
Target sequence (O60755 1-299 limits assumed): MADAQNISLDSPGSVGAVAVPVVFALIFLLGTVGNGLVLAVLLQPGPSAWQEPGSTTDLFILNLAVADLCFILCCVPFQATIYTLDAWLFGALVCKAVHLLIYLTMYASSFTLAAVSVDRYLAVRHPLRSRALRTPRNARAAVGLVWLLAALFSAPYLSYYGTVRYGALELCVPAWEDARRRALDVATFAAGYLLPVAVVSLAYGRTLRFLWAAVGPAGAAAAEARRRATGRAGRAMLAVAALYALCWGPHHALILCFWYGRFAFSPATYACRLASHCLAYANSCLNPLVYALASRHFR
GalR3 antag conf = GalR3 antagonist hit confirmation, cell-based, fluorescence, triplicate; shares compounds with GalR3 antagonist; HEK293 GalR3 CNG cAMP biosensor, membrane potential fluorescence; galR3 fused to GalR1 carboxy tail; challenged with forskolin and galanin at EC90; inhibition, % at 3 µM; 1,600 compounds, 59% hits;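 active means inhibition above the primary screen's cutoff, the mean inhibition of all screened compounds plus 3 SD, cut at about 13% in these data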;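 further: 0% = forskolin plus galanin and 100% = forskolin alone with DMSO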
CNG parental = nonspecific cAMP agonists in parental HEK-CNG cells, counter-screen for GalR3 antagonist project, cell-based, fluorescence, high throughput. shares compounds with GalR3 antagonist. HEK293-CNG parental cells, cAMP membrane potential fluorescence; normalised: DMSO wells 0%, forskolin wells 100%. activation, % at 3 µM. 1,600 compounds, 10% hits. AID 652268, 2013; in the data active means activation above about 1.3%
* marks the source's active call; other numbers are inactive results.

For CCOC(=O)c1[nH]c2ccc(OC)cc2c1NS(=O)(=O)c1ccc(Cl)s1 the results were SRC1 inh 4.9, NCOA2 inhibitor -28.8, LRH-1 inv ag -5.5, NR2F2 inh -16.1, NCOA3 inh 0.3, GalR3 antagonist 103.3*, GalR3 antag conf 92.5* and CNG parental -0.2.
For COc1ccccc1CNC(=O)C1CC(c2ccccc2[N+](=O)[O-])=NO1 (stereo unspecified) the results were SRC1 inh -5.9, NCOA2 inhibitor -3.0, LRH-1 inv ag 11.3, NR2F2 inh -0.4, NCOA3 inh -26.3, GalR3 antag conf 8.8 and CNG parental 0.3.
Cc1ccc2cc(F)c(F)c(F)c2n1 was read as SRC1 inh 7.8, NCOA2 inhibitor -36.6, LRH-1 inv ag -1.2, NR2F2 inh 4.3, NCOA3 inh -16.9 and GalR3 antagonist -1.9.
For CCc1ccc(CNCc2ccc(OCC(O)CN(C)Cc3ccccc3)cc2)nc1 (stereo unspecified) the results were SRC1 inh 0.3, NCOA2 inhibitor 32.0, LRH-1 inv ag 5.9, NR2F2 inh 34.6, NCOA3 inh 5.3, GalR3 antagonist 56.1*, GalR3 antag conf 14.2* and CNG parental 15.1*.
`COc1ccc(C(O)c2nccc3cc(OC)c(OC)cc23)cc1OC` (stereo unspecified) gave SRC1 inh 0.2, NCOA2 inhibitor 16.2, LRH-1 inv ag 13.4, NR2F2 inh 22.3, NCOA3 inh -17.6, GalR3 antagonist 16.8*, GalR3 antag conf 1.2 and CNG parental 0.4.
COc1ccccc1CCNC(=O)C(=O)NCC1OCCN1S(=O)(=O)c1ccc2c(c1)OCCO2 (stereo unspecified) was read as SRC1 inh -1.1, NCOA2 inhibitor 6.8, LRH-1 inv ag -5.2, NR2F2 inh 13.2, NCOA3 inh -5.5, GalR3 antagonist 13.9*, GalR3 antag conf 7.4 and CNG parental 0.1.
For COC(=O)C1=C(C)N(CC(C)C)C(=S)NC1c1ccc(-c2ccccc2)cc1 (stereo unspecified) the results were NCOA2 inhibitor 7.9, NR2F2 inh -1.2 and GalR3 antagonist -6.3.
For O=C(C[n+]1ccccc1)c1ccc(-c2ccccc2)cc1 the results were SRC1 inh -16.1, NCOA2 inhibitor -2.1, LRH-1 inv ag 1.8, NR2F2 inh -5.3, NCOA3 inh 7.2 and GalR3 antagonist -3.7.
For O=C(C1CCN(c2cncnc2)CC1)N1CCCC1 the results were NCOA2 inhibitor -31.8 and NR2F2 inh 2.2.
For C=CCN(CC=C)C(=O)COC(=O)c1ccc(Sc2ncn[nH]2)c([N+](=O)[O-])c1 the results were SRC1 inh -7.4, NCOA2 inhibitor -22.5, LRH-1 inv ag -7.0, NR2F2 inh 1.4, NCOA3 inh 3.9, GalR3 antagonist 13.0*, GalR3 antag conf 4.8 and CNG parental -0.1.
`CCOC(=O)CC[C@H]1CC[C@]2(CCCN(S(C)(=O)=O)C2)O1` gave NCOA2 inhibitor -3.2 and NR2F2 inh -16.2.
For COc1cccc(/C=N/NC(=O)CNC(=O)c2cccnc2)c1O the results were SRC1 inh 10.1, NCOA2 inhibitor -14.8, LRH-1 inv ag 2.2, NR2F2 inh 18.6, NCOA3 inh 0.7 and GalR3 antagonist -7.2.
Cc1nc2ccccc2cc1OCc1ccccc1 was read as SRC1 inh -12.5, NCOA2 inhibitor 2.7, LRH-1 inv ag 12.0, NR2F2 inh 23.7, NCOA3 inh -13.2 and GalR3 antagonist -5.6.
For COC(=O)[C@]12C[C@H](CC(=O)NCCC(C)C)C(=O)N(Cc3ccco3)C1=C[C@H](COCc1ccccc1)O[C@@H]2C the results were NCOA2 inhibitor 13.8 and NR2F2 inh -8.4.
For CCCCCc1ccc(NC(=O)O[C@@H]2CC[C@@]34CCCN3C(=O)CCC[C@H]4C2)cc1 the results were NR2F2 inh 31.0.
Screening COc1cc2c(cc1OC)-c1cc(Nc3ccc(C)cc3)nc(=O)n1CC2 returned SRC1 inh -19.9, NCOA2 inhibitor -14.1, LRH-1 inv ag -6.1, NR2F2 inh -6.1, NCOA3 inh 0.7, GalR3 antagonist 45.0*, GalR3 antag conf 58.8* and CNG parental 0.3.
CCCC(=O)Nc1nnc(-c2ccc3c(c2)OCCO3)o1 was read as SRC1 inh -44.5, NCOA2 inhibitor -17.9, LRH-1 inv ag -43.4, NR2F2 inh -11.1, NCOA3 inh -13.3, GalR3 antagonist 13.7*, GalR3 antag conf 8.1 and CNG parental 0.4.
`O=[N+]([O-])c1c(Nc2ccc(O)cc2)cc(Cl)c2nonc12` gave SRC1 inh -78.8, NCOA2 inhibitor -21.5, LRH-1 inv ag 14.9, NR2F2 inh 14.7, NCOA3 inh -52.1, GalR3 antagonist 57.8*, GalR3 antag conf 51.1* and CNG parental 0.3.
Screening Cc1c(CCC(=O)NCC(=O)NCC(=O)O)c(=O)oc2cc3oc4c(c3cc12)CCCC4 returned SRC1 inh -0.1, NCOA2 inhibitor 32.9, LRH-1 inv ag -22.6, NR2F2 inh -6.5, NCOA3 inh -11.8 and GalR3 antagonist -10.1.
For COc1ccc(Cn2c(O)c(C=Nc3ccccc3C(=O)O)c3ccccc3c2=O)cc1 the results were SRC1 inh -4.5, NCOA2 inhibitor -3.5, LRH-1 inv ag -8.7, NR2F2 inh -3.6, NCOA3 inh 18.5 and GalR3 antagonist -8.0.
For CC(C)[C@H](NC(=O)OCc1ccccc1)C(=O)N[C@@H](Cc1ccccc1)C1(O)CN(C)C(C(=O)NCc2ccccn2)CO1 (stereo partly specified) the results were NR2F2 inh -12.2.
`CC(C)(C)OC(=O)NCCCc1ccc2c(c1)[C@]1(CCC[C@@H](OCc3ccccc3)[C@@H]1NC(=O)CCc1ccccc1)C(=O)N2Cc1ccccc1` gave NCOA2 inhibitor 20.8 and NR2F2 inh -7.9.

Assay outcomes from PubChem BioAssay.
